Screening data deposited in PubChem BioAssay by National Center for Advancing Translational Sciences (NCATS).
In the library only some 19% were active in any assay of this set; here they are far more common.
IL1B secr inh – inhibitors of inflammasome signaling (IL-1 beta secretion); activity change, % at 57.5 µM; THP-1 LPS/ATP IL-1B secretion, AlphaLISA, 16 h; stronger effect = lower value; 360,000 tested, 4.7% active; in the data active means activity change below about -50%; inconclusive means mostly about -30% to -49%
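Secreted IL-1B measured by AlphaLISA bead assay after 16 h compound exposure of THP-1 cells; compounds (final up to 57.5 uM) added 1 h before LPS (250 ng/mL) and ATP (1.25 mM) stimulation; lower signal means less secretion.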
TDP1 cell noCPT – qHTS for Inhibitors of human tyrosyl-DNA phosphodiesterase 1 (TDP1): qHTS in cells in absence of CPT | DT40 Tdp1-/- hTDP1 cells, no CPT, ATP luminescence, 48 h | Potency, µM (doses to about 46.2 µM), actives largely listed as inhibitors | 420,000 tested, 15% active; further: nearly all actives have a fitted effect of over 55% in size
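No-CPT arm: Tdp1-/-;hTDP1 DT40 cells (400/well) plus compounds, incubated ≥48 hr at 37 °C. Readout CellTiter-Glo luminescence.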
ASM inhibitor – human S-ASM enzyme inhibition; 340,000 tested, 0.006% active; AID 504937; placental ASM, HMU-PC fluorogenic substrate, 60 min; P17405; Potency, µM (highest dose often 57.5 µM), hits mostly inhibitors
Target sequence (P17405 47-631 limits assumed): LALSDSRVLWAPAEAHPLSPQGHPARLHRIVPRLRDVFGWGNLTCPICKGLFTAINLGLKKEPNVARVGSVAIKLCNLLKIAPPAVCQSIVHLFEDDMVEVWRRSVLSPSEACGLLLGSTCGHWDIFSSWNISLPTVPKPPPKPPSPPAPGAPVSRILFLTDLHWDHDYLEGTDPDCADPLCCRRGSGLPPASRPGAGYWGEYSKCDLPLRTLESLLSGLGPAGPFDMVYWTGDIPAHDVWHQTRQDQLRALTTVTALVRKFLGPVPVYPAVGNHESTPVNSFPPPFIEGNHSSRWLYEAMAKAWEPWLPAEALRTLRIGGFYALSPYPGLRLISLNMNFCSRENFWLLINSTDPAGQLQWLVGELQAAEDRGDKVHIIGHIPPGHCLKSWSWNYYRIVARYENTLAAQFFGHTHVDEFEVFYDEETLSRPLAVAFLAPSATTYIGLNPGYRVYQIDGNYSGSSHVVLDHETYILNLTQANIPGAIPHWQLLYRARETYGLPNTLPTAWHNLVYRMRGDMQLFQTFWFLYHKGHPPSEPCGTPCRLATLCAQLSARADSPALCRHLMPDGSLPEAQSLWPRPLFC
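Fluorescence read-out (Ex 386 nm, Em 447 nm) after stopping the reaction at pH 10. Enzyme: ASM from human placenta; substrate HMU-PC0, 9 uM final; 60 min, 37 °C. Compound preincubation 10 min, ambient temperature.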
HepG2 tox – HepG2 cytotoxicity, counter-screen for TGF-b inhibitors; AID 588856; HepG2 CAGA-GFP viability, ATP luminescence, 18 h; Potency, µM (highest dose often 46.1 µM), actives largely listed as cytotoxic; 410,000 tested, 0.76% active
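HepG2 CAGA-GFP cells (1000/well, DMEM with 1% FBS) received compound, then TGF-beta at 500 pg/mL final, and were incubated 18 hours at 37 degrees C. Viability was read by CellTiter-Glo luminescence. Media-only wells were set as complete cell-killing and DMSO as no toxicity.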
TDP1 cell CPT – DT40-hTDP1 cell growth loss with CPT | AID 686979 | chicken DT40 Tdp1-/-;hTDP1 cells + 20 nM CPT, ATP luminescence, 48 h | 420,000 tested, 12% active | Potency, µM (top dose mostly 46.2 µM), hits mostly inhibitors; further: nearly all actives have a fitted effect of over 55% in size
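Cell growth measured by CellTiter-Glo luminescence after a minimum 48 h, 37 C compound exposure with 20 nM CPT in Tdp1-knockout DT40 cells stably expressing hTDP1, seeded 400/well; qHTS titration format.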
TGFb SMAD3 inh – blocks TGF-b signaling | HepG2 CAGA-GFP TGF-b/SMAD3 reporter, GFP fluorescence, 18 h; TGF-beta stimulated, 500 pg/mL final | 410,000 tested, 1.2% active | Potency, µM (top dose mostly 46.1 µM), most hits filed as inhibitors | AID 588855; further: nearly all actives have a fitted effect of over 65% in size
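First, reporter cells (HEPG2 CAGA-GFP) rested 2 h at 37 degrees C. Next, compounds were pinned in and TGF-beta added to 500 pg/mL final. After 18 h, GFP was imaged per cell and summed per well.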
Large screens that a line does not name were inactive. Unless noted, the call rests on the fitted dose curve; in most records, active means well fitted curve in the direction sought with a large enough effect; inconclusive means small, poorly fitted or top-dose-only effect, or another doubt; inactive means no such curve, though single readings can be large; an effect the other way counts as inactive or inconclusive.

Cc1ccc(NC(=O)c2c(C)nc3sc(C(=O)Nc4ccc(F)cc4)c(N)c3c2-c2ccc(C)o2)c(C)c1	TDP1 cell noCPT 18µM, TDP1 cell CPT inconclusive (no result: IL1B secr inh, ASM inhibitor)
CCc1sc(C(=O)N(CCCOC)c2c(N)n(CC(C)C)c(=O)[nH]c2=O)cc1C	none (no result: ASM inhibitor)
O=S(=O)(Nc1ccc(-c2ccc(N3CCCC3)nn2)cc1)c1ccc(Br)cc1	TDP1 cell noCPT inconclusive, TDP1 cell CPT inconclusive (no result: IL1B secr inh, ASM inhibitor)
Cc1cc(C)c2c(c1)/C(=C/C(=O)c1ccc(Br)s1)C(=O)N2	IL1B secr inh -106, TDP1 cell noCPT 3.7µM, TDP1 cell CPT 4.6µM
Cc1cc(N2CCN(c3ccccc3Cl)CC2)n2cc(-c3ccccc3)nc2n1	IL1B secr inh -59.6, TDP1 cell noCPT inconclusive, TDP1 cell CPT inconclusive, TGFb SMAD3 inh inconclusive
COCc1c(C#N)c(NCc2cc(OC)c(OC)c(OC)c2)nc(C)c1[N+](=O)[O-]	TDP1 cell noCPT 21µM, TDP1 cell CPT 18µM
c1ccc2c(CCc3c[nH]c4ccccc34)ccnc2c1	TDP1 cell noCPT 16µM, TDP1 cell CPT 13µM, TGFb SMAD3 inh inconclusive (no result: IL1B secr inh, ASM inhibitor)
O=C(CC(=O)c1ccccc1O)c1cccc(F)c1	TDP1 cell noCPT 4.1µM, TDP1 cell CPT 6.5µM, TGFb SMAD3 inh inconclusive
CC(Nc1nc(Nc2ccc(F)cc2)nc(SCC(N)=O)n1)c1ccccc1 (stereo not drawn)	IL1B secr inh -60
CC1CCN(c2ccc(-c3cccc(NS(=O)(=O)c4cccs4)c3)nn2)CC1	none (no result: IL1B secr inh, ASM inhibitor)
CCN(CC)S(=O)(=O)c1ccc(-c2cn3cc(Cl)ccc3n2)cc1	TDP1 cell noCPT 18µM, TDP1 cell CPT inconclusive
COc1ccc(CN(C)C(=O)c2oc3ccccc3c2CSC)cc1F	TDP1 cell noCPT 20.6µM, TDP1 cell CPT 23.1µM
Cc1cn([C@H]2C[C@H](O)[C@@H](CNC(=O)c3ccccn3)O2)c(=O)[nH]c1=O	none (no result: ASM inhibitor)
O=C(COc1ccc2ccccc2c1Br)NC(=S)Nc1cccc(CO)c1	TDP1 cell noCPT inconclusive
COc1cc(C(=O)COC(=O)c2ccc([N+](=O)[O-])o2)cc(OC)c1OC	TGFb SMAD3 inh inconclusive
COc1cc2c(C(=O)N3CCN(c4cccc(C)c4)C(C)C3)cn(CC(C)C)c(=O)c2cc1OC (stereo not drawn)	TDP1 cell noCPT inconclusive, TDP1 cell CPT 14.6µM, TGFb SMAD3 inh inconclusive (no result: IL1B secr inh, ASM inhibitor)
CCOC(=O)N1CCN(C2CC(=O)N(c3ccc(F)cc3)C2=O)CC1 (stereo not drawn)	none
O=S(=O)(NC(=S)NC1CCCCC1)c1ccc(Br)cc1	TDP1 cell noCPT inconclusive
CNC(=S)N/N=C/c1cn(CCOc2ccc(OC)cc2)c2ccccc12	TDP1 cell noCPT 7.3µM, ASM inhibitor inconclusive, TDP1 cell CPT 8.2µM
Cc1cccc(Cn2nc(-n3cccc3)c3c(C)cc(C)nc32)c1	TDP1 cell noCPT inconclusive, TDP1 cell CPT inconclusive, TGFb SMAD3 inh inconclusive
CCNc1nc(NCc2ccccc2)nc(SCC(N)=O)n1	TDP1 cell noCPT inconclusive
O=c1[nH]c(SCc2ccc(Cl)cc2)nc2[nH]ncc12	TDP1 cell noCPT inconclusive, TDP1 cell CPT inconclusive
Cc1cc(C)c(S(=O)(=O)Nc2cccc(S(=O)(=O)NC3=NCCC3)c2)c(C)c1	none
Cc1nc(-c2ccc(S(=O)(=O)N(C)Cc3ccccc3)cc2)co1	TDP1 cell noCPT 21µM, TDP1 cell CPT 26µM (no result: IL1B secr inh, ASM inhibitor)
COc1ccc(CNn2cnnc2)c(O)c1	none
CC(=O)NC(C)c1ccc(C(=O)CSc2nnc(C3CC3)n2C2CC2)cc1 (stereo not drawn)	none
O=C(Cn1c(-c2cscn2)nc2ccccc21)Nc1ccc2ccccc2c1	TDP1 cell noCPT inconclusive, TDP1 cell CPT 14µM
